Most compounds without a hit are left out; they make up all but 1.6% or so of the library.
KCNQ2 pot: KCNQ2 (rat) channel potentiation | O88943 | CHO-K1 KCNQ2, FluxOR thallium flux fluorescence; hits give high values | B-score at 10 µM | 310,000 tested, 0.54% active | AID 2239;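 active = fluorescence ratio B-score at least 3 SD of library B-scores, with initial fluorescence B-score within 3 of them, cut at about 5.3 in these data; same plate scores as AID 2156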;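 also: B-score of peak minus minimum over baseline fluorescence ratio after K+ and Tl+ stimulus; positive B-score means potentiation of KCNQ2 with more thallium influx and brighter signal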
KCNQ2 inh: inhibitors of rat KCNQ2 potassium channel; CHO-K1 KCNQ2, FluxOR thallium flux, 20 min; hits give low values; AID 2156; B-score at 10 µM; O88943; 310,000 tested, 1.1% active;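 active = fluorescence ratio B-score at most minus 3 library SDs, with starting brightness B-score within 2 library SDs, cut at about -5.5 in these data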
KCNQ2 inh conf: rat KCNQ2 channel inhibition, confirmatory screen; activity change, negative = inhibition, % at 10 µM; 1,000 tested, 57% active; AID 493025; KCNQ2-expressing cells, thallium flux; hits give low values; shares compounds with KCNQ2 inh;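 also: 0% = vehicle wells and values are ratio percent relative to vehicle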
KCNQ1 spec: KCNQ2 inhibitor that also affects human KCNQ1 channel; activity change, negative = inhibition, % at 10 µM; KCNQ1-expressing cells, FluxOR thallium flux fluorescence; hits give low values; AID 493026; shares compounds with KCNQ2 inh; 1,000 tested, 15% active;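 active = activity change at least 3 SD of negative controls below their mean in both duplicate wells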;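 also: CHO cells stably transfected with KCNQ1 and depolarized by potassium stimulus; peak minus minimum fluorescence over baseline after thallium addition; 0% = vehicle negative control and -100% = blank without thallium stimulus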
CHO Tl ctr: activity in parental CHO cells lacking KCNQ2; thallium flux counter-screen; hits give low values; activity change, % at 10 µM; 1,000 tested, 14% active; shares compounds with KCNQ2 inh;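 also: 0% = vehicle negative controls with stimulus buffer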
KCNQ2 inh confirm: confirmation of rat KCNQ2 potassium channel inhibitors. AID 588531. 550 tested, 49% active. shares compounds with KCNQ2 inh. KCNQ2-expressing cells, automated patch clamp current. calls only at 10 µM
Active calls of the source: *; i = inactive; . = not tested or not shown; + = active, no number. Unless noted, no rule for the calls is given here.

SMILES | KCNQ2 pot | KCNQ2 inh | KCNQ2 inh conf | KCNQ1 spec | CHO Tl ctr | others
CCN(CC)c1ccc(Nc2nc(N3CCOCC3)c3ccccc3n2)cc1 | . | i | . | . | .
Cc1ccc(C(C)C)c(OCCNC(=S)Nc2cccc3ccccc23)c1 | -6.7 | -6.7* | i | i | i
CCCSc1nc(NCc2ccco2)c2c3c(sc2n1)COC(C)(C)C3 | -9.8 | -9.8* | i | i | i
CCSc1nnc(NC(=O)[C@@H](NC(=O)c2ccc(C(C)(C)C)cc2)C(C)C)s1 | . | i | . | . | .
O=C(CCN1CCCC1Cc1ccccc1)c1ccc2c(c1)OCCO2 (stereo not given) | -7.9 | -7.9* | -35%* | -30%* | -24%* | KCNQ2 inh confirm=+
CC(=O)NC(CC(=O)N(Cc1ccccc1)c1cccc(C)c1)c1ccccc1 (stereo not given) | . | i | . | . | .
OC1(C#CCN2CCCC2)CCCCC1 | 0.85 | i | . | . | .
N#Cc1nc(COc2ccccc2)oc1N1CCC(Cc2ccccc2)CC1 | -11 | -11* | -30%* | i | i | KCNQ2 inh confirm=i
COc1ccc(CCNC(=O)c2ccc3c(c2)N(Cc2ccc(F)cc2)CCS3)c(OC)c1 | -8.1 | -8.1* | i | i | i
CSc1ncccc1C(=O)NNc1cc(Cl)ccc1Cl | . | i | . | . | .
Cc1nc(Sc2ccccc2)c(C#N)cc1-c1ccccc1 | -9.3 | -9.3* | i | i | i
Cc1ccc(/C=N/n2c(-c3cccs3)n[nH]c2=S)cc1 | 1.8 | i | . | . | .
CN(C)c1nc(NCc2ccccc2)nc(SCC(=O)Nc2ccccc2Cl)n1 | -6.9 | -6.9* | i | i | i
CC1CCN(c2ccccc2NC(=S)NC(=O)c2cccs2)CC1 | . | i | . | . | .
CCOC(=O)c1c(-c2ccc(OC)cc2)csc1/N=C/C1=C(O)CCCC1=O | 1.5 | i | . | . | .
Cc1ccccc1OCC(O)CN(Cc1ccccc1O)C1CCCCC1 (stereo not given) | -7.4 | -7.4* | -28%* | i | i | KCNQ2 inh confirm=+
CCOc1ccc(NC(=O)CN(C)C(=O)c2ccccc2CCc2ccccc2)cc1OCC | 0.27 | i | . | . | .
CCOC(=O)c1c(NC(=O)C(Sc2ccccc2)c2ccccc2)sc(C(=O)N(C)C)c1C (stereo not given) | -5.8 | -5.8* | . | . | .
CC(C)N(C(=O)c1nn(C)c2c1CSc1ccccc1-2)C1CCCCC1 | -8.7 | -8.7* | -26%* | i | i | KCNQ2 inh confirm=i
Brc1ccc2ncc(Br)cc2c1 | 0.49 | i | . | . | .
Cc1ccc(OCc2nnc(SCC(=O)N3C(C)CCCC3C)o2)cc1 (stereo not given) | . | i | . | . | .
Cc1ccnc(NC(=O)c2cccc(S(=O)(=O)N3CCN(c4ccc(F)cc4)CC3)c2)c1 | . | i | . | . | .
Cc1ccccc1NC(=O)CSc1nnc(Cc2ccccc2)c(=O)n1N | 0.85 | i | . | . | .
O=C(OCn1ncc(Br)c(Br)c1=O)c1ccccc1Cl | . | i | . | . | .
COc1ccc2cc(C(c3nnnn3CCc3ccccc3)N3CCCC(C)C3)c(=O)[nH]c2c1 (stereo not given) | -8.6 | -8.6* | -35%* | i | i | KCNQ2 inh confirm=+
SMILES | KCNQ2 pot | KCNQ2 inh | KCNQ2 inh conf | KCNQ1 spec | CHO Tl ctr | others
O=c1sc2ccccc2c(N2CCOCC2)c1[N+](=O)[O-] | 0.52 | i | . | . | .
Cc1ccc(NC(=O)CCCCCN2C(=O)[C@@H]3Cc4ccccc4CN3C2=O)c(C)c1 | . | i | . | . | .
Cc1ccccc1SCC(=O)Nc1cc(C(F)(F)F)ccc1N1CCOCC1 | -9.5 | -9.5* | -30%* | i | i | KCNQ2 inh confirm=i
Cc1ccc(-c2nn(-c3ccccc3)cc2CN(Cc2ccccc2)C(=O)c2ccco2)o1 | -15 | -15* | -47%* | -48%* | -50%* | KCNQ2 inh confirm=i
CC(=O)c1ccc(-n2c(C)ccc2-c2ccccc2)cc1 | . | i | . | . | .
O=C(Nc1ccc(N2CCOCC2)cc1)c1cc(-c2ccncc2)nc2ccccc12 | . | i | . | . | .
Cc1cccc(-c2nc(CN3CCCC(C(=O)NC4CCCCC4)C3)c(C)o2)c1 (stereo not given) | . | i | . | . | .
COC(CNc1ncnc2c1cnn2C)OC | 0.15 | i | . | . | .
Cc1ccc(NC(=S)NCc2ccc(S(N)(=O)=O)cc2)c(C)c1 | 0.24 | i | . | . | .
COc1cccc(C(=O)NCC(c2cccs2)N2CCc3ccccc32)c1 (stereo not given) | . | i | . | . | .
Cc1noc(C)c1C(=O)N(CC(C)C)c1nc2ccccc2s1 | 0.04 | i | . | . | .
CCOP(=O)(OCC)C(NC(=O)c1cccs1)c1ccccc1 (stereo not given) | 0.15 | i | . | . | .

Compound activity (PubChem)
